# Most compounds without a hit are left out; they make up all but 5.7% or so of the library.
# Giardia killer = Small Molecules that selectively kill Giardia lamblia: qHTS | Giardia lamblia trophozoite viability | activity change, % at 7.66 µM, hits read low | 340,000 tested, 0.15% active; in the data active means activity change below about -80%; inconclusive means between about -30% and that limit;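 further: parasites exposed to compound for two days anaerobically before the ATP read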
#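 Luminescence from cellular ATP indicates surviving trophozoites (100 cells/well) following 48 hrs anaerobic compound treatment at 37 deg C; signal develops 15-30 min at room temperature.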
# KB-V1 MDR tox = qHTS assay for MDR1-selective chemotherapeutics: Primary screen using the drug-selected MDR subline cells KB-V1 | KB-V1 MDR cells viability, CellTiter-Glo, 72 h | Potency, µM (series often up to 46.1 µM), actives largely listed as cytotoxic | 400,000 tested, 3.4% active | AID 1347076, 2019; further: nearly all actives have a fitted effect of over 60% in size
#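 Potencies derive from concentration-effect curves fitted to normalized luminescence (CellTiter-Glo) of KB-V1 cells treated for 72 h at 37 degrees C in phenol-red-free DMEM containing 10% FBS.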
# PI4K2A block = qHTS for small molecular inhibitors of PI4K2A. purified PI4K2A, ADP-Glo luminescence, 1 h; hits give low values. activity change, negative = inhibition, % at 76.9 µM. Phosphatidylinositol 4-kinase type 2-alpha (Homo sapiens), Q9BTU6. 420,000 tested, 0.13% active; in the data active means activity change below about -50%; inconclusive means mostly about -30% to -49%
# Target sequence (Q9BTU6 whole entry, looked up): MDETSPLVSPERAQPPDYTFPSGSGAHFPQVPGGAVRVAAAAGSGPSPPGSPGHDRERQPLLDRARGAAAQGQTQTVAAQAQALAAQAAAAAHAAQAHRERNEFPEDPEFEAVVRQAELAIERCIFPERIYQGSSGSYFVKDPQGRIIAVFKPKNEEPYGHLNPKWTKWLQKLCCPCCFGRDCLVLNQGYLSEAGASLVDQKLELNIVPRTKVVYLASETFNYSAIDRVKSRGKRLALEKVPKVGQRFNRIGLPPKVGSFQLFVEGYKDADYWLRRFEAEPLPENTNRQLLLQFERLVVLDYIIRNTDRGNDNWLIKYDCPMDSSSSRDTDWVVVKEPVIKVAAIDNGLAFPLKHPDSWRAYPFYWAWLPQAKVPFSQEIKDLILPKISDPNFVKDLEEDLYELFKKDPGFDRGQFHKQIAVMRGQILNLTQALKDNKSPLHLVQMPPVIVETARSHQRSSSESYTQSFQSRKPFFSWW
#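 Compounds are screened against recombinant PI4K2A using PI as substrate and ATP, the latter dispensed at 300 microM. Reactions run one hour at ambient temperature before ADP-Glo detection; full inhibition defined by wells lacking enzyme.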
# Nrf2 inh = Nrf2 qHTS screen for inhibitors | Potency, µM (series often up to 46 µM), usual class: inhibitors | A549 ARE-Fluc reporter, luciferase luminescence, 18-24 h | 360,000 tested, 2.1% active; further: nearly all actives have a fitted effect of over 60% in size
#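 Concentration-response testing used A549 ARE_Fluc cells at 5000 cells/well. Following an 18-24 h compound incubation, viability was read by fluorescence (Ex 405/Em 525) and luciferase output by luminescence.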
# KB-3-1 tox = qHTS assay for MDR1-selective chemotherapeutics: Primary screen using the parental adenocarcinoma cell KB-3-1. KB-3-1 viability, CellTiter-Glo ATP luminescence, 72 h. Potency, µM (series often up to 46.1 µM), actives largely listed as cytotoxic. 400,000 tested, 1.4% active; further: nearly all actives have a fitted effect of over 60% in size
#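 Cells are dispensed, compounds pinned in, plates held at 37 °C for 72 h, then CellTiter-Glo is added and luminescence read after 10 minutes. Cell line: parental KB-3-1 in phenol-red-free DMEM, 10% FBS.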
# A549 viability = Nrf2 qHTS screen for inhibitors: counterscreen for cytotoxicity; Potency, µM (doses to about 46 µM), most hits filed as inhibitors; 390,000 tested, 0.16% active; A549 ARE-Fluc cells, CellTiter-Fluor viability, 18-24 h; AID 504648, 2011
#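 Cytotoxicity counterscreen: CellTiter-Fluor fluorescence was measured in A549 ARE_Fluc cells after 18-24 h of compound exposure in a concentration series. The subsequent BugLite luminescent read reports ARE-luciferase activity.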
# Numbers stand for hits; . = inactive; ? = inconclusive; / = not tested or not shown. Unless noted, the call rests on the fitted dose curve; in most records, active means well fitted curve in the direction sought with a large enough effect; inconclusive means small, poorly fitted or top-dose-only effect, or another doubt; inactive means no such curve, though single readings can be large; an effect the other way counts as inactive or inconclusive.
SMILES,Giardia killer,KB-V1 MDR tox,PI4K2A block,Nrf2 inh,KB-3-1 tox,A549 viability
Cc1c(NCc2cc(Cl)ccc2O)c(=O)n(-c2ccccc2)n1C,.,.,.,.,.,.
NC(=S)N=Nc1c(O)n(Cc2ccc(Br)cc2)c2ccccc12,.,4.6µM,.,?,3.3µM,.
O=[S+]([O-])(c1ccc2c(c1)OCCO2)N1CCN([S+](=O)([O-])c2c(O)cc(F)cc2F)CC1,/,/,/,.,/,.
Cc1ccc(C(=O)Nc2cccc(C(=O)NCc3ccccc3)c2)cc1,.,4.61µM,.,.,8.2µM,.
O=C1Nc2ccc3c(c2C1=Cc1cc2c(cc1Br)OCO2)OCO3,.,?,.,.,5.17µM,.
COc1ccc(NC(=O)c2ccco2)cc1S(=O)(=O)N1CCOCC1,.,.,.,.,.,.
Cc1ccc(-c2cc(-c3nnc(SCC(=O)N4c5ccccc5Sc5ccc(Cl)cc54)n3N)[nH]n2)cc1,/,/,.,/,/,/
CC(=NNC(N)=S)c1ccc2cc3c(cc2c1)OCO3,/,0.58µM,.,/,?,/
COc1ccc(C2c3c(ncn(CCc4ccccc4)c3=N)Oc3ccc4ccccc4c32)cc1OC (configuration not stated),/,/,/,.,/,.
O=C(Cc1cccc2ccccc12)Nc1ccc(-c2cc3ccccc3oc2=O)cc1,.,.,.,5.8µM,.,.
Cc1ccc(C)c(NC(=O)c2cccc3c2-c2ccccc2C3=O)c1,/,/,.,/,/,/
N=c1nc(N)nc2n1NC(c1ccc(F)cc1)=CS2,.,1.3µM,.,.,.,.
CCCCOc1cc(C)nc(NCc2ccccc2)n1,.,?,.,.,10µM,.
CCOc1ccccc1NC(=O)Cn1c(=O)n(Cc2ccc(OC)cc2)c(=O)c2oc3ccccc3c21,/,/,.,.,/,.
CCOC(=O)CC[C@@H]1CC[C@]2(CCCN(Cc3nccs3)C2)O1,/,/,.,/,/,/
COc1ccc(-c2cc(C(=O)NCc3cccnc3)no2)cc1OC,.,21µM,.,?,.,.
Cc1ccc(-c2nc(CCN3C(=O)c4ccccc4C3=O)cs2)cc1,.,13µM,.,.,.,.
COc1ccc(Cc2c3cc(OC)c(OC)cc3cc[n+]2C)cc1OC,.,.,.,.,.,.
Cc1ccccc1S(=O)(=O)N1CCN(c2nc(-c3cccs3)nc3ccccc23)CC1,.,/,/,.,/,.
Cc1ccc(NC(=O)OCCCN2C(=O)CCC23CCC(C)CC3)cc1C (configuration not stated),/,/,.,/,/,/
COc1cc(-c2nnn(CC(=O)Nc3ccc(OC(F)(F)F)cc3)n2)cc(OC)c1OC,/,.,.,?,.,.
Cc1ccccc1NC(=O)c1ccc(F)c(S(=O)(=O)N(C)C2CCCCC2)c1,/,/,.,/,/,.
FC(F)Oc1ccc(-n2cc(-c3ccccc3)[n+]3c2CCCCC3)cc1,.,.,.,.,23.1µM,?
CCC[n+]1c2ccccc2cc2ccccc21,.,20.6µM,.,.,?,.
CCOC(=O)c1cnc(SCc2cccc3ccccc23)nc1N,.,18.4µM,.,.,?,.
SMILES,Giardia killer,KB-V1 MDR tox,PI4K2A block,Nrf2 inh,KB-3-1 tox,A549 viability
COc1ccc2nc(SCC(=O)Nc3ccccc3C)[nH]c2c1,.,15µM,.,/,.,.
COc1cccc(N2CCN(C(=O)C3CCC(CNS(=O)(=O)c4ccc(Br)s4)CC3)CC2)c1 (configuration not stated),/,?,.,16µM,.,.
CCC(C#Cc1ccccc1)NCc1ccc(OC)cc1OC (configuration not stated),/,/,.,/,/,/
Cc1cccc(N2CCN(C(=O)C(NS(=O)(=O)c3cccs3)c3ccccc3)CC2)c1C (configuration not stated),.,?,.,9.2µM,.,.
CCCC(=O)Nc1nc(C)c(-c2csc(Nc3ccccc3OC)n2)s1,.,.,.,.,.,.
COc1ccc2c(c1)CCc1c(C(=O)NCCN3CCOCC3)noc1-2,.,12µM,.,/,.,.
COc1ccc(C(=O)NCC(c2ccco2)S(=O)(=O)c2cccs2)cc1 (configuration not stated),/,.,.,/,.,.
Cc1ccc(NC(=O)CCCn2c(=O)c3cccn3c3cccnc32)cc1C,/,/,.,?,/,.
COCc1cc(=O)n2[nH]c(C)c(-c3ccc(Cl)cc3)c2n1,/,?,.,/,?,/
COc1ccc(CN[C@@H]2CC[C@@]34CCCN3C(=O)CCC[C@H]4C2)cc1OC,/,/,.,/,/,/
Cc1cccc2cc(CN(CC3CCCO3)C(=O)NC3CCCCC3)c(=O)[nH]c12 (configuration not stated),.,.,.,.,.,.
CC(=O)N1CCC2(CC1)CC(=O)c1cc(OCC(=O)NCc3ccco3)ccc1O2,.,.,.,.,.,.
COc1ccc(N=Nc2nc(-c3ccccc3)c(-c3ccccc3)[nH]2)cc1,.,?,.,.,?,?
Cc1cccc(NC(=O)CN(CC2CCCO2)C(=O)c2oc3ccc(F)cc3c2C)c1C (configuration not stated),.,5.17µM,.,.,.,.
O=C(Cn1c(C(=O)N2CCN(C3CCCCC3)CC2)cc2sccc21)c1ccccc1,.,6.51µM,.,/,?,?
COc1ccccc1NS(=O)(=O)c1ccc(Cl)c(NC(=O)c2sc3cc(Cl)ccc3c2Cl)c1,.,.,.,.,.,.
CCCC1=Nc2cc(C(=O)NCCCOC(C)C)ccc2Sc2ccccc21,.,7.3µM,.,8.2µM,4.6µM,?
CCO/C(=C/c1sc2ccc(OC)cc2[n+]1CCCS(=O)(=O)[O-])CC,.,.,.,.,.,.
COc1ccc(C2CC(C)(c3ccc(OC)cc3)Nc3ccccc3N2)cc1 (configuration not stated),.,?,.,.,21µM,.
O=C(N/N=C/c1ccc([N+](=O)[O-])o1)c1cn(-c2ccccc2)nc1-c1ccc(Cl)cc1,-90,.,.,.,.,.
Oc1ccc(C=NNC(=S)Nc2cccnc2)nc1,.,3.66µM,?,?,.,?
Cc1ccc2nsnc2c1NC(=O)c1ccc([N+](=O)[O-])o1,-85,?,.,.,4.1µM,.
